We go through 14 compounds from PubChem BioAssay (Tox21).

Assay [1] can be described thus: qHTS assay to test for compound auto fluorescence at 460 nm (blue) in HEK293 cell free culture (AID 720681). In outline:
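Compounds were added to cell-free DMEM with 10% FBS and fluorescence read directly. The blue channel used 405 nm excitation and 460 nm emission, with triamterene as the reference fluorophore.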
A general note: Quantitative high-throughput screening tests each substance at several concentrations.

Assay [2] can be described thus: qHTS assay to test for compound auto fluorescence at 535 nm (green) in HEK293 cell free culture (AID 720682). In outline:
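Intrinsic compound fluorescence is measured in culture medium containing 10% FBS, with excitation at 485 nm and detection at 535 nm, referenced to fluorescein.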

Assay [3] is described as follows: qHTS assay to test for compound auto fluorescence at 590 nm (red) in HepG2 cell free culture (AID 720684). A digest of the protocol: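 Compound was pinned into wells holding MEM with 10% FBS and no cells, and red fluorescence was read at Ex/Em 540/590 nm. Signal is expressed as auto fluorescence equivalency relative to Rose Bengal sodium.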
Assay [4] can be described thus: qHTS assay to test for compound auto fluorescence at 460 nm (blue) in HepG2 cell free culture (AID 720685). In outline: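 Compound (23 nL) or DMSO pinned into cell-free MEM with 10% FBS; blue fluorescence read at 405/460 nm excitation/emission, expressed as auto-fluorescence equivalency to triamterene.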
A short description of assay [5]: qHTS assay to test for compound auto fluorescence at 535 nm (green) in HepG2 cell free culture (AID 720686). Also: potency is read from the fitted curve at half-maximal effect.
Assay [6] in a line: qHTS assay to test for compound auto fluorescence at 460 nm (blue) in HepG2 cells (AID 720687). In outline: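 HepG2 cells in MEM with 10% FBS, attached overnight at 37 C, were exposed to compound or DMSO for 1 hr at 37 C, 5% CO2. Blue fluorescence was read at 405/460 nm, with triamterene as reference fluorophore.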
In assay [7] the target is Glucocorticoid receptor (Homo sapiens) (UniProt P04150). Kind of assay: qHTS assay to identify small molecule agonists of the glucocorticoid receptor (GR) signaling pathway (AID 720691; active = well fitted activation curve with a large enough effect in the signal ratio in the repeat runs, not every such curve was filed as active; inconclusive = weak or mixed curves, or effect the other way; inactive = no such curve, though single readings can be large or run the other way; the % refers to the signal ratio; also: potency is read from the fitted curve at half-maximal effect). The settings on record: GR-bla HeLa, beta-lactamase reporter ratio, 18 h; activation: at 62.4 µM (top of the series). A digest of the protocol: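 Reporter read-out: fluorescence intensity following 2 h room-temperature LiveBLAzer B/G FRET substrate loading. Prior step: GR-bla HeLa cells held 4 h, then treated 18 h at 37 C.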

Assay [8] has the same target. As to the kind of experiment: qHTS assay to identify small molecule antagonists of the glucocorticoid receptor (GR) signaling pathway (AID 720692; active = well fitted inhibition curve with a large enough effect in the signal ratio in the repeat runs, not every such curve was filed as active; inconclusive = weak or mixed curves, or effect the other way; inactive = no such curve, though single readings can be large or run the other way; the % refers to the signal ratio; also: potency is read from the fitted curve at half-maximal effect). A digest of the protocol:
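Dexamethasone (5 nM final) stimulated a stably integrated GRE-beta-lactamase reporter in HeLa cells during 18 h co-incubation with compounds; signal was quantified as fluorescence intensity of B/G FRET substrate after 2 h.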

A short description of assay [9]: qHTS assay to identify small molecule antagonists of the glucocorticoid receptor (GR) signaling pathway - cell viability counter screen (AID 720693). Also: nearly all actives have a fitted effect of over 55% in size. Also: potency is read from the fitted curve at half-maximal effect.
Assay [10] can be described thus: qHTS assay for identifying genotoxic compounds that show differential cytotoxicity against isogenic chicken DT40 cell lines with known DNA damage response pathways - wild type cell line (AID 743012). Also: nearly all actives have a fitted effect of over 60% in size. Also: potency is read from the fitted curve at half-maximal effect. In outline:
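Using parental DT40 (300 cells/well), compounds delivered in DMSO incubate 40 h at 37 C/5% CO2. CellTiter-Glo reagent then stands 30 min at room temperature, and luminescence gives cell viability.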

The nature of assay [11]: qHTS assay for identifying genotoxic compounds that show differential cytotoxicity against isogenic chicken DT40 cell lines with known DNA damage response pathways - Rev3 mutant cell line (AID 743014). Also: nearly all actives have a fitted effect of over 55% in size. Also: potency is read from the fitted curve at half-maximal effect.
Assay [12] in a line: qHTS assay for identifying genotoxic compounds that show differential cytotoxicity against isogenic chicken DT40 cell lines with known DNA damage response pathways - Rad54/Ku70 mutant cell line (AID 743015). Also: nearly all actives have a fitted effect of over 60% in size. Also: potency is read from the fitted curve at half-maximal effect.
The nature of assay [13]: qHTS assay to identify small molecule antagonists of the androgen receptor (AR) signaling pathway - cell viability counter screen (AID 743033; also: nearly all actives have a fitted effect of over 45% in size).
A short description of assay [14]: qHTS assay to identify small molecule antagonists of the androgen receptor (AR) signaling pathway using the MDA cell line - cell viability counter screen (AID 743041; also: nearly all actives have a fitted effect of over 45% in size; also: potency is read from the fitted curve at half-maximal effect). In outline:
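MDA-kb2 AR-luc cells (MMTV-luciferase, AR/GR responsive) treated with compounds plus R1881 agonist for 16 h at 37C. CellTiter-Fluor added at 15.5 h; fluorescence read after 30 min in the same wells.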

Assay [15] is described as follows: qHTS assay to test for compound auto fluorescence at 590 nm (red) in HEK293 cell free culture (AID 720683). In outline:
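Cell-free wells of DMEM with 10% FBS received compound, and intrinsic fluorescence was read at excitation/emission 540/590 nm. Values expressed as equivalence to Rose Bengal sodium.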

Assay [16] concerns the target Androgen receptor (Homo sapiens) (UniProt P10275). Kind of assay: qHTS assay to identify small molecule antagonists of the androgen receptor (AR) signaling pathway (AID 743035; active = well fitted inhibition curve with a large enough effect in the signal ratio in the repeat runs, not every such curve was filed as active; inconclusive = weak or mixed curves, or effect the other way; inactive = no such curve, though single readings can be large or run the other way; the % refers to the signal ratio; also: potency is read from the fitted curve at half-maximal effect). In outline: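 Using qHTS, AR-UAS-bla GripTite HEK293 cells received compound, then R1881, and were cultured 16 h at 37C/5% CO2 before a 2 h room-temperature LiveBLAzer B/G FRET substrate step and fluorescence measurement.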

Assay [17] shares this target. As to the kind of experiment: qHTS assay to identify small molecule agonists of the androgen receptor (AR) signaling pathway (AID 743036; active = well fitted activation curve with a large enough effect in the signal ratio in the repeat runs, with a control signal flat, not every such curve was filed as active; inconclusive = weak or mixed curves, or effect the other way; inactive = no such curve, though single readings can be large or run the other way; the % refers to the signal ratio). In outline:
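Agonist activity was scored by beta-lactamase reporter fluorescence in stably transfected HEK293 cells exposed to compounds for 16 h at 37C and 5% CO2. Substrate loading took 2 h at room temperature.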

The target is the same in assay [18]. Kind of assay: qHTS assay to identify small molecule agonists of the androgen receptor (AR) signaling pathway using the MDA cell line (AID 743040; also: nearly all actives have a fitted effect of over 20% in size). In outline:
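MDA-kb2 breast carcinoma cells carrying MMTV-luciferase (responsive to AR and GR), plated 5 h then treated 16 h with compounds at 37C, 0% CO2. Read-out was ONE-Glo luminescence after 30 min at room temperature.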

The target is the same in assay [19]. As to the kind of experiment: qHTS assay to identify small molecule antagonists of the androgen receptor (AR) signaling pathway using the MDA cell line (AID 743042; also: nearly all actives have a fitted effect of over 55% in size; also: potency is read from the fitted curve at half-maximal effect). A digest of the protocol: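 MDA-kb2 breast carcinoma cells carrying MMTV-luciferase (AR/GR responsive) were co-treated with compounds and the agonist R1881 for 16 h at 37C. Inhibition read as ONE-Glo luminescence; CellTiter-Fluor fluorescence measured in parallel for cytotoxicity.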

The structures appear in SMILES notation. “And” between values parts separate entries of the source, which are not always exact repeats. Equal values may be shown once. The source made the active and inactive calls. Unless noted, calls follow the shape of the dose curve; as a rule, active = well fitted curve in the direction sought with a large enough effect in the repeat runs; inconclusive = weak or mixed curves; inactive = no such curve, though single readings can be large; an effect the other way counts as inactive or inconclusive. Residues, ends and D or L forms follow the SMILES beside them.
Tags tell the direction and shape of the fitted curve or compound fluorescence and quenching.

Sequence of Glucocorticoid receptor (Homo sapiens) (P04150 whole entry, looked up): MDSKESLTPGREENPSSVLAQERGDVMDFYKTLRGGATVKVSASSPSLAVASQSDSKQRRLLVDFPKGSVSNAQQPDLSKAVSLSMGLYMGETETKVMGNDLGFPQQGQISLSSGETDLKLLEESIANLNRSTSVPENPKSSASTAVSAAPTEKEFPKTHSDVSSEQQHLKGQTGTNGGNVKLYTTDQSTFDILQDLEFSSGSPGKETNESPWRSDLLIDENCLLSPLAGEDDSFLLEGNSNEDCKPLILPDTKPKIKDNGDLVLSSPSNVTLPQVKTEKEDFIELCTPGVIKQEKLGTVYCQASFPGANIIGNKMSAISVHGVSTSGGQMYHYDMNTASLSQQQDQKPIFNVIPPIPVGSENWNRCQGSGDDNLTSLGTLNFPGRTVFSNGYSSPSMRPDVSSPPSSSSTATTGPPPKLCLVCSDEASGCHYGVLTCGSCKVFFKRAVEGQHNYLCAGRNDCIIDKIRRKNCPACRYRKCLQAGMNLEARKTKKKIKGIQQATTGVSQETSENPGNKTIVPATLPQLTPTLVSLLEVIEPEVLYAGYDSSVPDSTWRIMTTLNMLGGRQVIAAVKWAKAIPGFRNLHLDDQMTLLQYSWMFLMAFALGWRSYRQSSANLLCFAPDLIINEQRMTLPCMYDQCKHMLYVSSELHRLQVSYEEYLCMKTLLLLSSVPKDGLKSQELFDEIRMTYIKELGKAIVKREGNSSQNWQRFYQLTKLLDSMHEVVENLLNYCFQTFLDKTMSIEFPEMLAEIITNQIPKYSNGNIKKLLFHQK
Sequence of Androgen receptor (Homo sapiens) (P10275 whole entry, looked up): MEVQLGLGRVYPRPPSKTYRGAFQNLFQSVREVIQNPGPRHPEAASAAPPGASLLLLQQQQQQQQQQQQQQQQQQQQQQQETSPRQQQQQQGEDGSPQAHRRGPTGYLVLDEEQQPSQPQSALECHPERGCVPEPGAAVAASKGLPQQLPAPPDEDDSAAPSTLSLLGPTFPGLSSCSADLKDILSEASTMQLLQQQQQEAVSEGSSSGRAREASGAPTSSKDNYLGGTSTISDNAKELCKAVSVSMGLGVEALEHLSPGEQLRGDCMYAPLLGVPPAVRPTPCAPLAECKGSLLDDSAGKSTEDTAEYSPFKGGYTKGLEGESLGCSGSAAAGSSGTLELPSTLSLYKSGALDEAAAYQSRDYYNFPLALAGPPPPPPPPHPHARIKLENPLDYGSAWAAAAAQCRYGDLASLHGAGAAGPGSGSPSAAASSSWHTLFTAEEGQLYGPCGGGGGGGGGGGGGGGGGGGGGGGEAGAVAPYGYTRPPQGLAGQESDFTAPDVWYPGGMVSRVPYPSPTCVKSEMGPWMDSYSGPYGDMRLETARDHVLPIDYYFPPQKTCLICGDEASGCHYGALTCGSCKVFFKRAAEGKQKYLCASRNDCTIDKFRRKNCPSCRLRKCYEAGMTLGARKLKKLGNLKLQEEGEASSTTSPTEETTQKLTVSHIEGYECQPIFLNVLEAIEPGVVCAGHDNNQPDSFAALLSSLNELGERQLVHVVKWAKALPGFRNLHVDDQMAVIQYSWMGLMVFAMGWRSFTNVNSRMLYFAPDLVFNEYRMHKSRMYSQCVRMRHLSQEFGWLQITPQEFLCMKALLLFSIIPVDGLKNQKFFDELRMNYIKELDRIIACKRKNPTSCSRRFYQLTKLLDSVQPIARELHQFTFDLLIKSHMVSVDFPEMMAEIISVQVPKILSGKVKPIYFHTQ

On to `CO/N=C(\C(=O)N[C@@H]1C(=O)N2C(C(=O)O)=C(COC(C)=O)CS[C@H]12)c1csc(N)n1` (stereo in doubt), for which the Potency result in assay [1], in assay [4], in assay [5], in assay [6], in assay [7] and in assay [8] was “inactive” each time. Further, the Potency result in assay [9], in assay [10], in assay [11], in assay [12], in assay [13] and in assay [14] was “inactive” each time. Further, the call in assay [2] and in assay [3] was inactive.
With `C[C@H](O)CN(C)C`, the Potency result in [1], in assay [4], in [5], in [6], in [9] and in assay [11] was “inactive” throughout. The Potency entry in assay [12], in [13] and in [14] was “inactive” in each case. Besides, the compound was classed as inactive in assay [2], in assay [15] and in assay [3].
As to `CC(C)[C@H](NC(=O)[C@H](CC(=O)O)NC(=O)[C@H](CCCCN)NC(=O)[C@@H](N)CCCN=C(N)N)C(=O)N[C@@H](Cc1ccc(O)cc1)C(=O)O` (H-RKDVY-OH), the Potency entry in [1], in assay [4], in assay [5], in assay [6], in assay [7] and in assay [8] was “inactive” each time. The Potency entry in assay [9], in [10], in [12], in assay [13] and in assay [14] was “inactive” throughout. The result in assay [2], in [15] and in assay [3] was inactive.
`NC[C@H]1O[C@H](O[C@H]2[C@H](O)[C@@H](O[C@H]3O[C@H](CO)[C@@H](O)[C@H](N)[C@H]3O)[C@H](N)C[C@@H]2N)[C@H](N)C[C@@H]1O`: the Potency entry in assay [1], in [5], in [6], in assay [9], in assay [10] and in assay [11] was “inactive” each time. The Potency entry in [13] and in assay [14] was “inactive” throughout. The call in assay [2], in assay [15] and in [3] was inactive.
For the compound `CCN1CCCC1CNC(=O)c1cc(S(=O)(=O)CC)ccc1OC` (stereo unspecified), the Potency entry in [1], in [4], in assay [5], in assay [6], in assay [7] and in [8] was “inactive” each time. Besides, the Potency entry in assay [9], in [10], in assay [11], in assay [13], in assay [16] and in assay [17] was “inactive” in each case. Moreover, the Potency entry in [18], in assay [14] and in assay [19] was “inactive” in each case. Besides, the outcome in assay [15] and in [3] was inactive.
As to `CCOc1ccc([N+](=O)[O-])cc1`, the compound was called inactive in [2], in assay [15] and in assay [3]. In addition, the Potency entry in [4], in assay [5], in [6] and in assay [13] was “inactive” throughout. Moreover, the results for the Potency in assay [9], in [11] and in assay [12] were 35.2 µM (active), 31.1 µM (active) and 43.9 µM (active), respectively.
As for `Cc1onc(-c2c(F)cccc2Cl)c1C(=O)N[C@@H]1C(=O)N2[C@@H]1SC(C)(C)[C@@H]2C(=O)O`, the Potency result in assay [1], in [4], in [5], in assay [6], in [7] and in assay [8] was “inactive” throughout. Further, the Potency result in assay [9], in [10], in assay [11], in assay [12], in assay [13] and in assay [14] was “inactive” in each case. The compound was called inactive in assay [15] and in assay [3].
With `C=CC1=C(C(=O)O)N2C(=O)[C@@H](NC(=O)/C(=N\O)c3csc(N)n3)[C@H]2SC1` (stereo in doubt), the Potency result in [1], in assay [4], in [5], in [6], in [9] and in assay [10] was “inactive” each time. The Potency result in assay [11], in assay [12], in assay [13], in [16], in [17] and in [18] was “inactive” throughout. The Potency result in assay [14] and in assay [19] was “inactive” throughout. For the same compound, the compound was called inactive in assay [2], in [15] and in assay [3].
With `CC(=O)OCC(=O)[C@@]1(O)CC[C@H]2[C@@H]3C[C@H](C)C4=CC(=O)C=C[C@]4(C)[C@H]3[C@@H](O)C[C@@]21C`, the Potency result in assay [1], in assay [5], in assay [6], in [9], in assay [10] and in assay [13] was “inactive” each time. Further, the Potency entry in assay [14] is “inactive”. For the same compound, the compound was classed as inactive in assay [15] and in assay [3]. Besides, the Potency in assay [7] is 0.134 µM [inconclusive] (active).
In the case of `COC(=O)C[C@](O)(CCCC(C)(C)O)C(=O)O[C@@H]1C(OC)=CC23CCCN2CCc2cc4c(cc2[C@H]13)OCO4` (stereo partly specified), the Potency result in assay [1], in [4], in [5], in assay [6] and in [18] was “inactive” in each case. Further, the outcome in assay [15] and in [3] was inactive. Also, the Potency is 0.169 µM (active) in [8]; 1.2 µM (active) and 1.07 µM (active) in assay [9]; 29.8 nM (active) and 23.7 nM (active) in assay [10]; 21.1 nM (active) and 26.6 nM (active) in [11]; 0.0237 µM (active) in [12]; 75.6 nM (active) and 67.4 nM (active) in [16]. Further, the Potency in assay [14] is 0.0531 µM (active); in [19], 0.0211 µM (active).
As for `CC1=C(/C=C/C(C)=C/C=C/C(C)=C\C(=O)O)C(C)(C)CCC1`, the Potency entry in assay [1], in [4], in assay [5], in assay [6] and in [14] was “inactive” throughout. The outcome in assay [2], in [15] and in [3] was inactive. For the same compound, the Potency is 61.3 µM (active) in assay [10], 61.3 µM (active) in assay [11] and 68.8 µM (active) in [12].
Turning to `O=C1[O][Bi][O]c2ccccc21`, the compound was classed as inactive in assay [2]. For the same compound, the Potency entry in assay [9], in assay [10], in assay [11], in assay [12], in [13] and in [14] was “inactive” each time.
Turning to `N#Cc1c(N(CC(=O)O)CC(=O)O)sc(C(=O)O)c1CC(=O)O`, the Potency result in assay [1], in assay [4], in [5], in [6], in assay [9] and in assay [10] was “inactive” throughout. The Potency result in [13] and in [14] was “inactive” in each case. The call in assay [2], in [15] and in assay [3] was inactive.
Turning to `CC(=O)[C@]1(O)Cc2c(O)c3c(c(O)c2[C@@H](O[C@H]2C[C@H](N)[C@H](O)[C@H](C)O2)C1)C(=O)c1ccccc1C3=O`, the Potency entry in assay [1], in assay [6] and in assay [18] was “inactive” throughout. Also, the outcome in assay [15] and in assay [3] was inactive. Besides, the Potency in [5] was 14.1 µM [fluorescent] (active); in [7], 23.9 µM [inconclusive] (active); in [9], 3.01 µM (active); in [10] it was 0.0211 µM (active); in assay [12], 0.0033 µM (active); in assay [16], 3.38 µM (active). The Potency in [14] is 15 µM (active); in [19] it was 0.422 µM (active).
